Tat transport: inhibitors of E. coli Tat protein transport | AID 488895 | E. coli MC4100 TorA-mCherry Tat export, fluorescence | inhibition, % at 10 µM | hit rate 0.036% among 340,000;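 active means mean replicate inhibition at least 50% and at least half of replicates individually reaching 50%; inconclusive means only one of the two criteria met; inactive means neither criterion met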;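 further: exported cargo escapes ClpAP degradation while cytoplasmic cargo is degraded and loses fluorescence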
E coli growth-1: counter-screen for AddAB inhibitors: E. coli growth inhibition; E. coli V3065 growth, OD600 absorbance, 18 h; inhibition, % at 11.9 µM; hit rate 0.27% among 330,000; AID 449728;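 active means inhibition above the campaign's mean inhibition across all tested compounds plus 3 SD, cut at about 9.9% in these data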;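 further: uninfected addAB+ strain grown without phage in ampicillin broth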
E coli growth-2: E. coli growth inhibition | OD600 absorbance (concentration not given with the values) | hit rate 0.21% among 330,000 | AID 1053175 | Escherichia coli growth, OD600, 23 h; active compounds read low;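 active means OD600 absorbance below the run mean of sample wells minus 3.6 SD, in any replicate, cut at about 0.56 in these data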
AddAB inh: less growth of phage-infected E. coli with AddAB; E. coli expressing H. pylori AddAB, absorbance growth; inhibition, % at 11.9 µM; hit rate 0.29% among 330,000; in the data active means inhibition above about 12%
phage Ecoli inh: E. coli growth loss with phage present | AID 651602 | hit rate 0.26% among 360,000 | growth absorbance | inhibition, % at 11.9 µM; in the data active means inhibition above about 11%
RecBCD conf: confirmation: growth loss of phage-infected RecBCD+ E. coli (RecBCD inhibitor screen); AID 651982; hit rate 45% among 890; inhibition, % at 11.9 µM; E. coli V66 + T4 2- phage, growth OD; shares compounds with phage Ecoli inh;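 active means mean inhibition over triplicates exceeding the hit threshold derived in the original primary screen, cut at about 11% in these data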
Ecoli viability: counter-screen for RecBCD inhibitors: inhibitors of bacterial viability; shares compounds with phage Ecoli inh; E. coli viability, absorbance (OD) growth; inhibition, % at 11.9 µM; hit rate 29% among 890; AID 651983; in the data active means inhibition above about 20%;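 further: E. coli strain V66 grown with compound alone and no phage infection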
AddAB counter: growth loss of phage-infected AddAB E. coli, RecBCD counter-screen; shares compounds with phage Ecoli inh; E. coli expressing H. pylori AddAB + T4 phage, OD growth; gene 2 mutant T4, recBCD-deleted host; inhibition, % at 11.9 µM; AID 651984; hit rate 45% among 890;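 active means mean inhibition above the solvent-only control wells' mean plus 3 SD, cut at about 22% in these data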;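 further: higher means less bacterial growth from phage killing when AddAB is blocked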
Numbers stand for hits; n = inactive; u = inconclusive; x = no result given; ! = not active in a repeat. Only some compounds are listed: those with a hit (about 0.5% of all), similar ones and a draw of the others.

SMILES	Tat transport	E coli growth-1	E coli growth-2	AddAB inh	phage Ecoli inh	RecBCD conf	Ecoli viability	AddAB counter
CCNC(=S)NNC(=O)c1ccccn1	n	n	n	n	n	x	x	x
CC(=NNC(=S)Nc1ccccc1Cl)c1ccccn1	n	x	x	x	14	n	n	n
O=C(N/N=C/c1ccc(O)cc1O)c1ccc(NC(=O)C2CCCCC2)cc1	n	29	x	24	23	14	n	n
C#CCOCCOCCOCCNc1nc(N2CCN(C(=O)C(CCCCN)n3cc(CCCC)nn3)CC2)nc(N2CCN(C(=O)C(C(C)CC)n3cc(CCCCN)nn3)CC2)n1 (stereo unspecified)	x	x	n	x	x	x	x	x
NCCc1cnc[nH]1	n	n	n	n	13!	n	n	n
O=C(CSc1nnc(-c2ccccc2)n1Cc1ccccc1)NNC(=O)c1ccccc1O	n	n	n	n	12	n	n	n
CN(C)c1ccc(/C=C/c2cccc[n+]2[O-])cc1	n	n	x	n	n	x	x	x
Oc1ccc(C=NNC(=S)Nc2cccnc2)nc1	n	x	x	x	21.3	18.7	21.4	36.2
O=C(Nc1cccc([N+](=O)[O-])c1)c1ccc([N+](=O)[O-])o1	x	x	x	x	20.5	14.8	n	89.8
O=C(Nc1ccccc1SC(=O)c1ccccc1)c1ccccc1	x	x	x	x	n	x	x	x
Nc1c(Cl)ncnc1N/N=C/c1ccccn1	x	n	x	n	30	38	49	37
CC1(C(=O)N/N=C/c2ccc([N+](=O)[O-])o2)CC1(Br)Br (stereo unspecified)	n	n	x	n	n	x	x	x
C=C(C)CNC(=O)C1CCC(=O)N(CCCc2ccccc2)C1 (stereo unspecified)	n	n	x	n	30.1	n	n	n
Nc1nc2ccc(Cl)cc2o1	n	x	n	x	13	14	n	37
O=C(NC1C2CC3CC(C2)CC1C3)c1ccc2c(c1)OCO2 (stereo unspecified)	n	n	n	n	n	x	x	x
CC(=NNC(=S)Nc1ccccc1)c1ccccn1	x	x	x	x	16	n	n	n
O=C(Nc1ccc(F)cc1)Nc1csc2ccccc12	x	n	n	n	13	n	n	n
O=C(COc1ccccc1Cl)Nc1nnc(S(=O)(=O)N2CCCC2)s1	n	n	n	n	36	n	n	n
N#CC1N(Cc2ccccc2)C(=O)C2CC3C=CC21O3 (stereo unspecified)	x	x	n	x	x	x	x	x
O=C(CCSc1nc2ccccc2s1)N/N=C/c1c(O)ccc2ccccc12	n	12	x	n	17	n	n	n
NC(=O)/C(=C\c1ccc([N+](=O)[O-])o1)c1ccco1	x	x	x	x	100	102	103	101
Cc1cc(NS(=O)(=O)c2ccc(NC(=S)Nc3ccc(Cl)cc3C)cc2)no1	n	n	n	n	12	n	n	n
O=C(/C=C/c1ccc([N+](=O)[O-])cc1)c1ccccc(=O)c1O	n	x	x	x	16	n	n	n
CCN1CCN(c2ccc(NC(=O)c3ccc([N+](=O)[O-])o3)cc2Cl)CC1	n	x	n	x	21	16	n	102
Cc1ccc(NC(=O)CCCSc2nc3ccccc3[nH]2)cc1	n	14	n	n	12	n	n	n
SMILES	Tat transport	E coli growth-1	E coli growth-2	AddAB inh	phage Ecoli inh	RecBCD conf	Ecoli viability	AddAB counter
CCN(CC)S(=O)(=O)c1cc(OC)ccc1N=Nc1ccc(O)c2ncccc12	n	x	x	x	12	n	n	n
CS(=O)(=O)N1CCN(c2ccccc2NC(=O)c2ccc([N+](=O)[O-])o2)CC1	n	n	n	n	n	x	x	x
CCOc1cc(C=NNC(=O)c2ccccc2-n2cccc2)ccc1O	x	x	n	x	x	x	x	x
CC(C)(C)NC(=O)CCN(N=Cc1ccc([N+](=O)[O-])o1)C1=NS(=O)(=O)c2ccccc21	x	x	n	x	x	x	x	x
COc1cc(N(C)C)ccc1C=c1c2ccccc2n2c1cc(-c1ccccc1)[n+]2C	n	x	x	x	28	32	36	97
Cc1cccc(NCC(=O)NN=Cc2ccc(Br)cc2)c1	x	x	n	x	x	x	x	x
CNc1ncnc(Sc2nc(N)nc3nc[nH]c23)c1[N+](=O)[O-]	n	x	x	x	62	55	65	79
CCOc1ccc(NC(=O)c2cc3ccccc3cc2O)cc1	n	n	n	n	n	x	x	x
O=C(N/N=C\c1c(O)ccc2ccccc12)c1ccc(O)cc1	n	n	x	n	n	x	x	x
CCN1C(=O)C(=CN2CCCc3ccccc32)SC1=S	x	x	n	x	x	x	x	x
COc1ccc(-c2nn(CCC(=O)O)cc2/C=N/NC(N)=S)cc1	n	n	x	n	73	n	n	n
C/C=N/NC(=O)c1cc(Br)ccc1O	n	n	x	n	n	x	x	x
Nc1nc(Sc2ccc([N+](=O)[O-])c3nonc23)c2[nH]cnc2n1	n	x	x	x	39	44	51	68
Cc1ccc(C=CC(=O)Nc2ccc(O)c3c(=O)cc(-c4ccccc4Cl)oc23)cc1	x	x	n	x	x	x	x	x
Oc1ccc(Cl)cc1Sc1cc(Cl)ccc1O	n	x	x	x	12.1	n	n	n
Cc1ccc(C(=O)NN=Cc2cccs2)cn1	x	x	n	x	x	x	x	x
O=C1SCCN1N=Cc1ccc([N+](=O)[O-])o1	n	x	0.063	x	68.5	61.8	98.2	99.8
C#CCOCCOCCOCCNc1nc(N2CCN(C(=O)C(CCCCN)n3cc(CN)nn3)CC2)nc(N2CCN(C(=O)C(CCC(=O)O)n3cc(C(N)CCCCN)nn3)CC2)n1 (stereo unspecified)	x	x	n	x	x	x	x	x
Cc1cccc(NC(c2ccc(O)cc2)c2ccc3ccc(C)nc3c2O)n1 (stereo unspecified)	n	n	n	n	n	x	x	x
OC(CN1CCN(c2ccccn2)CC1)Cn1c2ccccc2c2ccccc21 (stereo unspecified)	n	n	n	n	12	n	n	n
S=C(NCc1ccc(Cl)cc1Cl)Nc1ccccc1	n	n	n	n	n	x	x	x
CCCc1nc2c(=O)n(C)c(=O)nc-2n(C)n1	n	x	0.44	x	18	16	n	36
O=C(NNC(=O)c1ccc2c(c1)OCO2)NC12CC3CC(CC(C3)C1)C2	n	n	n	n	13.0	n	n	n
O=C(NN=Cc1cccnc1)c1ccc(Cl)c(Cl)c1	x	x	n	x	x	x	x	x
COc1cc(C=NNc2ccc(S(N)(=O)=O)cc2)cc(OC)c1OC	x	x	n	x	x	x	x	x
SMILES	Tat transport	E coli growth-1	E coli growth-2	AddAB inh	phage Ecoli inh	RecBCD conf	Ecoli viability	AddAB counter
COc1ccc(C=NNC(=O)c2ccccc2Br)cc1COc1ccccc1	x	x	n	x	x	x	x	x
Cc1ccccc1-c1cc(C(=O)NN=Cc2cccnc2)c2ccccc2n1	x	x	n	x	x	x	x	x
O=C(NN=Cc1cc(Br)cs1)C(O)c1ccccc1 (stereo unspecified)	x	x	n	x	x	x	x	x
Cc1ccc(N=C2C(=S)N(c3ccc(C)cc3)C(=N)N2N=Cc2ccc(Cl)cc2)cc1	x	x	n	x	x	x	x	x
O=C(C(=O)c1cc(Br)ccc1O)c1cc(Br)ccc1O	n	x	0.17	x	13	13	n	n
C#CCNC(=O)C1=CC(C2CC2)CC(OCCCCO)O1 (stereo unspecified)	x	x	n	x	x	x	x	x
